# Test results published in ChEMBL document CHEMBL3988442, “University of Dundee, Small-Polar-MMV Screening Library” (2021).
# Tests used:
# [1] = biological target: T1, Aspartate--tRNA(Asp/Asn) ligase (Mycobacterium tuberculosis (strain ATCC 25618 / H37Rv)) (UniProt P9WFW3); experiment: Assay for Asp RNA synthetase-1 from Mycobacterium tuberculosis; type: functional; parameters: scale not given: direction of the effect not stated beside the values; conditions: 30 µM; further: in the data most compounds retested in dose-response had high values
# T1 sequence (whole entry): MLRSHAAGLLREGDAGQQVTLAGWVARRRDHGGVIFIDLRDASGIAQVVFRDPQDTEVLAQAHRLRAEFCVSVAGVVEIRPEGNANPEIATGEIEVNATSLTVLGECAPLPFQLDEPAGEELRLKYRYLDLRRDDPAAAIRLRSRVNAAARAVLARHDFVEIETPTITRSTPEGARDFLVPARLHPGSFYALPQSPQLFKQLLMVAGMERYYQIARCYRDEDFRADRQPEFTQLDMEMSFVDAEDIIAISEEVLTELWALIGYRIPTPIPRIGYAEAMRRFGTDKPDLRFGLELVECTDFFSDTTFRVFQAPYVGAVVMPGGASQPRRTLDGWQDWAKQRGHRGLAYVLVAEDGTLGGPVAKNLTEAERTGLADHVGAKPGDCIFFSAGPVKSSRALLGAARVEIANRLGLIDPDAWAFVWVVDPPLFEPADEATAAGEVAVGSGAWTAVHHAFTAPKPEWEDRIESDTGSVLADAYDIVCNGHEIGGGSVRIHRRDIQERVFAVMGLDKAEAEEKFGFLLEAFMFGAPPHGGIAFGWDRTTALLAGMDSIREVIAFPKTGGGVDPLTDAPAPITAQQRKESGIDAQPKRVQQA
# [2] = biological target: Shiga toxin 2 (Escherichia coli O157:H7) (UniProt P09385+P09386); experiment: E. coli 0.157:H7 Shiga Toxin SOP - stx2 screening assay; type: functional; parameters: scale not given: direction of the effect not stated beside the values; conditions: 30 µM
smiles,measurement,setting,value
O=C(c1cnc(C2CC2)s1)N1CCCCC1Cn1cccn1 (configuration not stated),Percent Effect,[1],-8.43%
same,Percent Effect,[2],-18.5%
N#Cc1c(F)cccc1N1CCC(NS(=O)(=O)c2cccs2)CC1,Percent Effect,[1],10.6%
same,Percent Effect,[2],-25.2%
CSc1ccccc1CN1CCn2nc(CNC(C)=O)cc2C1,Percent Effect,[1],6.15%
same,Percent Effect,[2],-66.1%
c1ccc(-n2ccc(CN3CCCC3Cn3cccn3)n2)cc1 (configuration not stated),Percent Effect,[1],4.81%
same,Percent Effect,[2],-19.3%
O=C1CCC2(CCN(Cc3ccc(F)cc3)CC2)N1Cc1ccccc1,Percent Effect,[1],-0.182%
same,Percent Effect,[2],6.77%
CCOCCn1c(=O)[nH]c2cc(C(=O)N(C)Cc3nc(C)cs3)ccc21,Percent Effect,[1],1.06%
same,Percent Effect,[2],-4.35%
Cc1noc(C)c1C1CCCN1C(=O)CN1CC2(CCNCC2)OC1=O (configuration not stated),Percent Effect,[1],-0.658%
same,Percent Effect,[2],-21%
Cc1ccc(CN2CC3(CCN(C(=O)c4cscn4)C3)C2)s1,Percent Effect,[1],-2.67%
same,Percent Effect,[2],-39.3%
Cc1nn(C)c(C)c1CC(=O)N1CCC(N(C)c2cccnn2)CC1,Percent Effect,[1],-4.15%
same,Percent Effect,[2],27.2%
CC[C@@]1(O)CCN(C(=O)c2ccsc2)C[C@H]1O,Percent Effect,[1],-4.99%
same,Percent Effect,[2],-16.9%
O=C(c1ccc(-n2cccn2)nc1)N1CCCN(c2cccnn2)CC1,Percent Effect,[1],-4.61%
same,Percent Effect,[2],3.17%
O=C(c1ccc2c(c1)OCO2)N1CCC[C@]2(C[C@H](OCC3CC3)CO2)C1,Percent Effect,[1],1.07%
same,Percent Effect,[2],5.01%
Cc1cc(C(=O)NCc2cccnc2OC(C)C)no1,Percent Effect,[1],-2.27%
same,Percent Effect,[2],26.9%
Cc1cccnc1NC(=O)CC1(Cn2cnnn2)CCCCC1,Percent Effect,[1],7.1%
same,Percent Effect,[2],2.81%
CCc1nc(CN2CCCN(C(=O)COCC3CC3)CC2)cs1,Percent Effect,[1],-3.19%
same,Percent Effect,[2],-49.1%
CCC1CN(C(=O)Nc2cnc3c(cnn3C(C)C)c2)CCO1 (configuration not stated),Percent Effect,[1],0.932%
same,Percent Effect,[2],13.4%
O=C1CC(c2cccc(O)c2)c2c(c(C(=O)O)cn2-c2ccccc2)N1 (configuration not stated),Percent Effect,[1],22.9%
same,Percent Effect,[2],-12.9%
CC(C1CC1)N(C)C(=O)c1cnc(-c2ccc3c(c2)OCO3)s1 (configuration not stated),Percent Effect,[1],3.36%
same,Percent Effect,[2],-42.7%
COc1ccc(CN2CCOC3(CCCN(c4nnc(C)o4)C3)C2)cc1 (configuration not stated),Percent Effect,[1],-5.88%
same,Percent Effect,[2],7.44%
CCCNC(=O)c1cnc(N(C)C)nc1COC,Percent Effect,[1],-0.929%
same,Percent Effect,[2],-6.54%
COc1nc(C)cc(C)c1CNC(=O)N(C)Cc1cnn(C)c1,Percent Effect,[1],4.2%
same,Percent Effect,[2],6.51%
COc1ccc(CN(C)CC(=O)NC2(C)CCS(=O)(=O)C2)cc1F (configuration not stated),Percent Effect,[1],10.4%
same,Percent Effect,[2],-2.83%
O=C(NCCn1ccc(-c2ccccn2)n1)C1CC1,Percent Effect,[1],2.14%
same,Percent Effect,[2],-6.67%
COCC1CN(C(=O)c2ccnnc2)Cc2c1cnn2C (configuration not stated),Percent Effect,[1],0.28%
same,Percent Effect,[2],-14.3%
Cc1cnn(CC2CCCN2C(=O)c2cccc(CC#N)c2)c1 (configuration not stated),Percent Effect,[1],-1.43%
same,Percent Effect,[2],8.24%
CCN(Cc1ccc2c(c1)OCO2)C(=O)CCc1c(C)nc(C)[nH]c1=O,Percent Effect,[1],-2.63%
same,Percent Effect,[2],29.9%
Cc1cnc(CN2CCOC(Cn3nc(C)nc3C)C2)cn1 (configuration not stated),Percent Effect,[1],-1.8%
same,Percent Effect,[2],-9.64%
CC(NC(=O)CCOc1ccccc1Cl)c1nnc2n1CCC2 (configuration not stated),Percent Effect,[1],-1%
same,Percent Effect,[2],22.6%
CN(CCCc1cnn(C)c1)C(=O)C1CCOC1 (configuration not stated),Percent Effect,[1],5.2%
same,Percent Effect,[2],-36.5%
CC(=O)N1CC[C@@H]2CN(C(=O)c3ccco3)CCO[C@@H]2C1,Percent Effect,[1],4.25%
same,Percent Effect,[2],-3.17%
CCNC(c1cccnc1)c1cc(C)cc(C)c1 (configuration not stated),Percent Effect,[1],-2.55%
same,Percent Effect,[2],-3.23%
CC(C)c1n[nH]c(C2CN(C(=O)CCn3ccccc3=O)CCO2)n1 (configuration not stated),Percent Effect,[1],-1.85%
same,Percent Effect,[2],10.2%
COC(=O)c1cccn1C1CCN(C(=O)c2cn[nH]c2C)CC1,Percent Effect,[1],-3.31%
same,Percent Effect,[2],-8.31%
O=C(NC1CC(=O)N(Cc2cccc(F)c2)C1)c1ccncc1 (configuration not stated),Percent Effect,[1],0.413%
same,Percent Effect,[2],-9.17%
CC(OCC(F)(F)F)C(=O)N1CCN(S(C)(=O)=O)CC1 (configuration not stated),Percent Effect,[1],-0.604%
same,Percent Effect,[2],-10.8%
O=C(NCC(O)c1ccc(F)c(F)c1)c1cccnc1OCC(F)(F)F (configuration not stated),Percent Effect,[1],-1.66%
same,Percent Effect,[2],-9.04%
O=C(Nc1cccnc1)N1CCC(n2ccc(C(F)(F)F)n2)CC1,Percent Effect,[1],-4.08%
same,Percent Effect,[2],-16.7%
O=C(NCCS(=O)(=O)N1CCc2ccccc21)c1c(O)cc(F)cc1F,Percent Effect,[1],-2.88%
same,Percent Effect,[2],23%
c1ccc(CN2CCCC(c3nccnc3-n3ccnc3)C2)cc1 (configuration not stated),Percent Effect,[1],2.31%
same,Percent Effect,[2],-2.34%
COCCc1noc(CN2CCCCC2Cn2nc(C)cc2C)n1 (configuration not stated),Percent Effect,[1],-0.417%
same,Percent Effect,[2],1.32%
Cc1ccc(CC(=O)N2Cc3nccn3CC(CN(C)C)C2)cc1 (configuration not stated),Percent Effect,[1],1.66%
same,Percent Effect,[2],5.05%
c1ccc2sc(CN3CCCC3c3noc(C4CC4)n3)nc2c1 (configuration not stated),Percent Effect,[1],-1.34%
same,Percent Effect,[2],3.03%
Cc1nn(C)c(C)c1C1CCCN1Cc1noc(C2CC2)n1 (configuration not stated),Percent Effect,[1],6.1%
same,Percent Effect,[2],16.3%
CC1CCCN(C(=O)c2cccc(CS(C)(=O)=O)c2)C1 (configuration not stated),Percent Effect,[1],-4.9%
same,Percent Effect,[2],-32%
O=C1[C@@H]2CCN(Cc3ccoc3)C[C@@H]2OCCN1c1ccccc1,Percent Effect,[1],-0.779%
same,Percent Effect,[2],4.03%
Cn1nc(C2CCCN(Cc3cccc(F)c3)C2)c2nccnc21 (configuration not stated),Percent Effect,[1],-0.491%
same,Percent Effect,[2],14.8%
